Common to all, as to experiment: protein-binding microarray (PBM); PBM: ~300 nM protein, 6 mM HEPES pH 7.8, 80 mM KCl, 0.5 mM EDTA, 0.5 mM EGTA, 6% glycerol, 35 ng/ul poly-dIdC, 1% milk, 1 h, room temperature; Ap Aiptasia and Nv Nematostella (sea anemones) / Co Capsaspora / Aq Amphimedon (sponge) / Dm Drosophila / Hu human; RHD is the Rel homology domain; high values mean tight binding
Details in all cases: dsDNA, one strand shown

For one assay, the target named is T1, GST-Ap-NF-kB RHD (Exaiptasia pallida (Aiptasia), UniProt A0A913YAJ5 2-422).
T1 sequence: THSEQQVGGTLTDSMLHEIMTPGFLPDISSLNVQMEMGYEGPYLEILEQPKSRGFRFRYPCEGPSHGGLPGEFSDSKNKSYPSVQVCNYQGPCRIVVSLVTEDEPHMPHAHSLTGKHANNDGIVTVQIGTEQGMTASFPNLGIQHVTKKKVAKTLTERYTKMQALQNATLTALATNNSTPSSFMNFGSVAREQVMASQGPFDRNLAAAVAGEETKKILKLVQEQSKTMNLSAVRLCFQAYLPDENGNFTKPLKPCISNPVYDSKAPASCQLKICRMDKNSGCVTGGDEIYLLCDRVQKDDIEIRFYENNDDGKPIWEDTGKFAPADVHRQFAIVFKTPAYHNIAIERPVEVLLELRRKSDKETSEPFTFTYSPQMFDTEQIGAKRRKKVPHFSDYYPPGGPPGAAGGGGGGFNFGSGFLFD

Assay [1] has as its target T2, GST-Nv-NF-kB (Cys allele) (Nematostella vectensis, UniProt E5G601 2-411).
T2 sequence: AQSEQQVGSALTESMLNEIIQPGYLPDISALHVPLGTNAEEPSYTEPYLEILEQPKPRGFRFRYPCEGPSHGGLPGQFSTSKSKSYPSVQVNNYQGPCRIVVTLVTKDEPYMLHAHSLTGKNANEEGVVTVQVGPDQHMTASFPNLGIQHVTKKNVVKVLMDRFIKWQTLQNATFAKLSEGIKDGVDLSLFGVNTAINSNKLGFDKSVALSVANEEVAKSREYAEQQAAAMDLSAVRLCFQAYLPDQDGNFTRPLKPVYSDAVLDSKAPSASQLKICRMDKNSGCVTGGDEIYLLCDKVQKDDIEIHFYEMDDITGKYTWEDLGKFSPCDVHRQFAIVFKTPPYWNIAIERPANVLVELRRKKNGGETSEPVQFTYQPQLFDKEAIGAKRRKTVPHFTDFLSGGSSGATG

Assay [2] concerns the target T3, GST-Nv-NF-kB (Ser allele) (Nematostella vectensis, UniProt A7UNT2 2-411).
T3 sequence: T2 sequence with Q21R, C66S, S207N, E215Q, V217A, E225K, A268E, D399E

A further assay concerns the target T4, GST-Co-NF-kB (Capsaspora owczarzaki, UniProt F1ARL5 200-546).
T4 sequence: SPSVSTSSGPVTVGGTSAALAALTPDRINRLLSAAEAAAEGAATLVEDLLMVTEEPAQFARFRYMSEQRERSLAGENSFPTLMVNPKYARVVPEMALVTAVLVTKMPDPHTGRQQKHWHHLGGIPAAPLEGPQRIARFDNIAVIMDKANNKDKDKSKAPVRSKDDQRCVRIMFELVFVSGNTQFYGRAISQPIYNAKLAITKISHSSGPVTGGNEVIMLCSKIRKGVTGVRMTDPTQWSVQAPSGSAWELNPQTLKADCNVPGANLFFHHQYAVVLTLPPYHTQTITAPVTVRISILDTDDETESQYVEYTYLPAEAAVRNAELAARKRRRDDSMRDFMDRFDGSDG

A further assay deals with T5, GST-Dm-Relish (Drosophila melanogaster, UniProt Q94527 99-473).
T5 sequence: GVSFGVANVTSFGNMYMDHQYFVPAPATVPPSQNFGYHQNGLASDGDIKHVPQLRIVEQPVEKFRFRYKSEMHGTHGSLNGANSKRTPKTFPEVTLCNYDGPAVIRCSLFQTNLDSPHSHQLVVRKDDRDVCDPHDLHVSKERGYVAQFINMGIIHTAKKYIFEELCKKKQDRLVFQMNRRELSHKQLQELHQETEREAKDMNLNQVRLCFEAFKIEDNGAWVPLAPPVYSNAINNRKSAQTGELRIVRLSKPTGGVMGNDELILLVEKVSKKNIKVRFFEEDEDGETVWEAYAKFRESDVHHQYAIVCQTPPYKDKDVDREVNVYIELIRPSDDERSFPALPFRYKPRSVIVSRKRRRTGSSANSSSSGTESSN

For another assay, the target named is T6, GST-Aq-NF-kB (Amphimedon queenslandica, UniProt A9Y5G7 2-389).
T6 sequence: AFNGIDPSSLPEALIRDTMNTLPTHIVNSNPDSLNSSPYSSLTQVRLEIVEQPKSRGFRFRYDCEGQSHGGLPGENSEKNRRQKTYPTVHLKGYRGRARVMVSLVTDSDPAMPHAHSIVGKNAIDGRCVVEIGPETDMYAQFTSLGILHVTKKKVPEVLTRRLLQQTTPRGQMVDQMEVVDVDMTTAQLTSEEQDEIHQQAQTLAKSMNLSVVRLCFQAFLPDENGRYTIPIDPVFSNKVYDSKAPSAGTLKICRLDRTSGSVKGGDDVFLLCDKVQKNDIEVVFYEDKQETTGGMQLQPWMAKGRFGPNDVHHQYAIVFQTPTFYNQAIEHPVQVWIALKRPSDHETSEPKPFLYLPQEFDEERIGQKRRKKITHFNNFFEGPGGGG

The target of a further assay is GST-Hu-p50 (Homo sapiens, UniProt P19838 7-356).
GST-Hu-p50, sequence (P19838 7-356): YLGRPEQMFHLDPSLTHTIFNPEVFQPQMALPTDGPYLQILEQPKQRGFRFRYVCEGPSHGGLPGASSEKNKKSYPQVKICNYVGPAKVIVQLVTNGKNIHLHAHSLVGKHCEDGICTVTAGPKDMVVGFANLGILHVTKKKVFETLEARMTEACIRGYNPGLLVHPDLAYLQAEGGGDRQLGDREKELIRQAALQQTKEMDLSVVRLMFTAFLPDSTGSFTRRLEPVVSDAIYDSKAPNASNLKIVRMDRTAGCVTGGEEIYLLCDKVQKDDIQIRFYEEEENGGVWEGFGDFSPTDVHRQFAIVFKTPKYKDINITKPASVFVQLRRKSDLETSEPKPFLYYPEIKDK

Positions count from the first letter of the chain named.

Consider “CCGATTAACATCACTAGTCCCCCTGATGTTAATCGGGTCTTGATTCGCTTGACGCTGCTG”, for which the binding signal with GST-Ap-NF-kB RHD worked out at 4.7 z-score; in assay [1], 3.39 z-score; in assay [2] it was 3.45 z-score; in the assay with GST-Co-NF-kB, 3.98 z-score; with GST-Dm-Relish, 2.58 z-score; with GST-Aq-NF-kB it was 3.81 z-score. This sequence came in with a binding signal in the assay with GST-Hu-p50 of 3.46 z-score.

Consider “CCGATTAACATCAAAGAAACCCCTGATGTTAATCGGGTCTTGATTCGCTTGACGCTGCTG”, for which the binding signal with GST-Ap-NF-kB RHD was 6 z-score; in assay [1] it was 5.33 z-score; in assay [2], 5.11 z-score; in the assay with GST-Co-NF-kB, 1.95 z-score; in the assay with GST-Dm-Relish, 6.23 z-score; with GST-Aq-NF-kB it was 5.01 z-score. The binding signal with GST-Hu-p50 was found to be 5.25 z-score.

As to “CCGATTAACATCAAAATACCCCCTGATGTTAATCGGGTCTTGATTCGCTTGACGCTGCTG”, the binding signal in the assay with GST-Ap-NF-kB RHD worked out at 9.02 z-score; in assay [1], 7.56 z-score; in assay [2], 8.62 z-score; with GST-Co-NF-kB, 7.21 z-score; with GST-Dm-Relish it was 7.72 z-score; with GST-Aq-NF-kB, 7.21 z-score. For the same sequence, in the assay with GST-Hu-p50, the binding signal came out at 6.58 z-score.

With “CCGATTAACATCAAATAACCCCCTGATGTTAATCGGGTCTTGATTCGCTTGACGCTGCTG”, the binding signal was determined as 7.15 z-score with GST-Ap-NF-kB RHD; 7.1 z-score in assay [1]; 7.94 z-score in assay [2]; 4.2 z-score in the assay with GST-Co-NF-kB; 8.44 z-score in the assay with GST-Dm-Relish; 7.02 z-score with GST-Aq-NF-kB. Further, in the assay with GST-Hu-p50, the binding signal was found to be 6.17 z-score.

Regarding “CCGATTAACATCAGAACACCCCCTGATGTTAATCGGGTCTTGATTCGCTTGACGCTGCTG”, the binding signal worked out at 5.58 z-score with GST-Ap-NF-kB RHD; 4.69 z-score in assay [1]; 4.4 z-score in assay [2]; 3.33 z-score with GST-Co-NF-kB; 4.87 z-score with GST-Dm-Relish; 5.48 z-score with GST-Aq-NF-kB. Further, the binding signal with GST-Hu-p50 was determined as 5.09 z-score.

Regarding “CCGATTAACATCACCCGTTCCCCTGATGTTAATCGGGTCTTGATTCGCTTGACGCTGCTG”, the binding signal in the assay with GST-Ap-NF-kB RHD amounted to 5.61 z-score; in assay [1] it was 4.83 z-score; in assay [2] it was 6.11 z-score; in the assay with GST-Co-NF-kB, 4.75 z-score; in the assay with GST-Dm-Relish it was 1.99 z-score; with GST-Aq-NF-kB it was 3.78 z-score. Besides, the binding signal in the assay with GST-Hu-p50 came out at 3.85 z-score.

“CCGATTAACATCAAGGGAGTTCCTGATGTTAATCGGGTCTTGATTCGCTTGACGCTGCTG”: the binding signal with GST-Ap-NF-kB RHD worked out at 4.53 z-score; in assay [1] it was 4.56 z-score; in assay [2], 2.92 z-score; in the assay with GST-Co-NF-kB, 1.22 z-score; in the assay with GST-Dm-Relish, 5.02 z-score; in the assay with GST-Aq-NF-kB, 5.71 z-score. The binding signal with GST-Hu-p50 came out at 3.7 z-score.

“CCGATTAACATCACGAATTCCCCTGATGTTAATCGGGTCTTGATTCGCTTGACGCTGCTG”: the binding signal came to 8.93 z-score with GST-Ap-NF-kB RHD; 10.1 z-score in assay [1]; 10.9 z-score in assay [2]; 7.11 z-score with GST-Co-NF-kB; 6.96 z-score with GST-Dm-Relish; 6.73 z-score with GST-Aq-NF-kB. This sequence yielded a binding signal in the assay with GST-Hu-p50 of 6.95 z-score.

For the sequence “CCGATTAACATCAAGGGGAATTATGATGTTAATCGGGTCTTGATTCGCTTGACGCTGCTG”, the binding signal worked out at 7.82 z-score with GST-Ap-NF-kB RHD; 10.5 z-score in assay [1]; 11.4 z-score in assay [2]; 6.37 z-score in the assay with GST-Co-NF-kB; 7.09 z-score with GST-Dm-Relish; 7.24 z-score with GST-Aq-NF-kB. Also, the binding signal with GST-Hu-p50 was 7.43 z-score.

With “CCGATTAACATCAAATTGTCCCCTGATGTTAATCGGGTCTTGATTCGCTTGACGCTGCTG”, the binding signal is 4.64 z-score with GST-Ap-NF-kB RHD; 5.87 z-score in assay [1]; 6.62 z-score in assay [2]; 6.08 z-score with GST-Co-NF-kB; 2.6 z-score in the assay with GST-Dm-Relish; 4.84 z-score in the assay with GST-Aq-NF-kB. Moreover, the binding signal with GST-Hu-p50 was 4.96 z-score.

On to “CCGATTAACATCAGGGCTTCCCCTGATGTTAATCGGGTCTTGATTCGCTTGACGCTGCTG”, for which the binding signal came to 9.17 z-score with GST-Ap-NF-kB RHD; 10.8 z-score in assay [1]; 8.58 z-score in assay [2]; 4.03 z-score in the assay with GST-Co-NF-kB; 10.4 z-score in the assay with GST-Dm-Relish; 9.48 z-score with GST-Aq-NF-kB. The same sequence yielded a binding signal with GST-Hu-p50 of 6.74 z-score.

As to “CCGATTAACATCAAATAATCCCCTGATGTTAATCGGGTCTTGATTCGCTTGACGCTGCTG”, the binding signal with GST-Ap-NF-kB RHD is 8.76 z-score; in assay [1], 10 z-score; in assay [2], 10.6 z-score; with GST-Co-NF-kB it was 5.91 z-score; with GST-Dm-Relish, 7.99 z-score; with GST-Aq-NF-kB it was 7.75 z-score. This sequence also returned a binding signal in the assay with GST-Hu-p50 of 6.78 z-score.

Values taken from publication PMC5700166.
